From PubChem BioAssay (Tox21)
Inconclusive results are not listed. Activity calls are given as the source filed them. Unless noted, calls come from the whole dose curve; as a rule, active = well fitted curve in the direction sought with a large enough effect in the repeat runs; inconclusive = weak or mixed curves; inactive = no such curve, though single readings can be large; an effect the other way counts as inactive or inconclusive.

Tests used:
[1] = qHTS assay to identify small molecule agonists of the peroxisome proliferator-activated receptor delta (PPARd) signaling pathway - cell viability counter screen (AID 743211); note: nearly all actives have a fitted effect of over 55% in size
Procedure, shortened: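 Following 5 h plating at 37 C and 5% CO2, PPARd UAS-bla HEK293H cells took up test compounds for 17 h. Viability was quantified by luminescence 30 min after CellTiter-Glo addition at room temperature.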

[2] = target: Peroxisome proliferator-activated receptor delta (Homo sapiens) (UniProt Q03181); assay: qHTS assay to identify small molecule agonists of the peroxisome proliferator-activated receptor delta (PPARd) signaling pathway (AID 743212; calls by dose curve)
Procedure, shortened: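 Cells expressing a UAS-driven beta-lactamase reporter (PPARd-bla HEK293H) were given test compounds after a 5 h settle and kept at 37 C. Reporter activity was then measured as FRET fluorescence using LiveBLAzer B/G substrate.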

[3] = qHTS assay to identify small molecule antagonists of the peroxisome proliferator-activated receptor delta (PPARd) signaling pathway - cell viability counter screen (AID 743213); note: nearly all actives have a fitted effect of over 50% in size
Procedure, shortened: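 PPARd-bla HEK293H cells were treated with compounds plus agonist L165041 (300 nM final) for 17 h at 37 C. Viability was then read in the same wells by CellTiter-Glo luminescence after 30 min at room temperature.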

[4] = target: Peroxisome proliferator-activated receptor delta (Homo sapiens) (UniProt Q03181); assay: qHTS assay to identify small molecule antagonists of the peroxisome proliferator-activated receptor delta (PPARd) signaling pathway (AID 743215; active = well fitted inhibition curve with a large enough effect in the signal ratio in the repeat runs, not every such curve was filed as active; the % refers to the signal ratio;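 note: cells stimulated with agonist L165041 at 300 nM final during compound exposure; series mostly up to about 62 µM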)
Procedure, shortened: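 Fluorescence from cleaved LiveBLAzer B/G FRET substrate (2 h, room temperature) reports PPARd-driven beta-lactamase in HEK293H UAS-bla cells. Cells had been treated 17 h at 37 C with compound plus 300 nM final L165041.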

[5] = target: Bile acid receptor (Homo sapiens) (UniProt Q96RI1); assay: qHTS assay to identify small molecule antagonists of the farnesoid-X-receptor (FXR) signaling pathway (AID 743217; active = well fitted inhibition curve with a large enough effect in the signal ratio in the repeat runs, not every such curve was filed as active; the % refers to the signal ratio)
Procedure, shortened: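 FRET fluorescence after 2 h room-temperature LiveBLAzer loading gives the readout. Prior step: FXR-bla HEK 293T cells, seeded and incubated 5 h, received test compounds plus 50 uM final CDCA for 16 h at 37 °C.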

[6] = qHTS assay to identify small molecule agonists of the farnesoid-X-receptor (FXR) signaling pathway - cell viability counter screen (AID 743218); note: nearly all actives have a fitted effect of over 45% in size
Procedure, shortened: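 Readout: CellTiter-Glo luminescence, 30 min RT, multiplexed after the FXR-bla FRET reading. HEK 293T FXR-UAS-bla cells received compound 5 h post-plating and were incubated 16 h at 37 C.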

[7] = target: Bile acid receptor (Homo sapiens) (UniProt Q96RI1); assay: qHTS assay to identify small molecule agonists of the farnesoid-X-receptor (FXR) signaling pathway (AID 743220; active = well fitted activation curve with a large enough effect in the signal ratio in the repeat runs, not every such curve was filed as active; the % refers to the signal ratio)
Procedure, shortened: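 FXR-UAS-bla HEK 293T cells carrying a UAS-driven beta-lactamase reporter were plated for 5 h at 37C/5% CO2, then exposed to DMSO-dissolved Tox21 10K compounds for 16 h at 37C. A LiveBLAzer B/G FRET substrate was loaded for 2 h at room temperature before fluorescence reading.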

[8] = qHTS assay to identify small molecule antagonists of the farnesoid-X-receptor (FXR) signaling pathway - cell viability counter screen (AID 743221; active = well fitted cell-killing curve with a large enough effect in the repeat runs, not every such curve was filed as active; note: nearly all actives have a fitted effect of over 50% in size)
Procedure, shortened: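 Compound effects on cell number were measured as CellTiter-Glo luminescence in HEK 293T cells expressing FXR-UAS-bla, after 16 h at 37 C with 50 uM CDCA (final).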

[9] = target: Vitamin D3 receptor (Homo sapiens) (UniProt P11473); assay: qHTS assay to identify small molecule agonists of the vitamin D receptor (VDR) signaling pathway (AID 743222; calls by dose curve)
Procedure, shortened: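 Following 4 h attachment at 37C, VDR-bla cells (2,000 per well) received DMSO-dissolved compounds or controls. After 16 h incubation, LiveBLAzer B/G FRET substrate was added and fluorescence read 2 h later at room temperature.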

[10] = target: Vitamin D3 receptor (Homo sapiens) (UniProt P11473); assay: qHTS assay to identify small molecule antagonists of the vitamin D receptor (VDR) signaling pathway (AID 743223; active = well fitted inhibition curve with a large enough effect in the signal ratio in the repeat runs, not every such curve was filed as active; the % refers to the signal ratio)
Procedure, shortened: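 Beta-lactamase activity in VDR-bla cells is measured by FRET substrate fluorescence (2 h, room temperature) after cells spend 16 h at 37C with test compound and 3 nM final 1alpha,25-dihydroxyvitamin D3.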

[11] = qHTS assay to identify small molecule antagonists of the vitamin D receptor (VDR) signaling pathway - cell viability counter screen (AID 743225); note: nearly all actives have a fitted effect of over 50% in size
Procedure, shortened: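 In this counter screen, VDR-bla HEK 293T cells receive test compound plus 3 nM final calcitriol for 16 h at 37C. Room-temperature steps of 2 h with the beta-lactamase substrate, then 30 min with CellTiter-Glo, precede the luminescence read.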

[12] = qHTS assay to identify small molecule agonists of the NFkB signaling pathway (AID 1159509; active = well fitted curve in the direction sought with a large enough effect in the signal ratio in the repeat runs, not every such curve was filed as active; the % refers to the signal ratio; note: series mostly up to about 61 µM)
Procedure, shortened: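 Agonist activity was read as beta-lactamase-driven FRET change (460 and 530 nm emission, 405 nm excitation) following 1.5 hr substrate loading at room temperature. Beforehand, ME-180 NFkB-bla reporter cells were treated with compounds for 5 hr at 37 C.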

[13] = qHTS assay to identify small molecule agonists of the NFkB signaling pathway - cell viability counter screen (AID 1159515; calls by dose curve; note: series mostly up to about 61 µM; nearly all actives have a fitted effect of over 55% in size)
Procedure, shortened: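 Plate 2,000 NFkB-bla ME-180 cells/well; incubate overnight. Add compounds, 5 hr at 37 C. Add FRET substrate, 1.5 hr RT. Add CellTiter-Glo, 30 min RT; read luminescence.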

[14] = qHTS assay to identify small molecule agonists of the endoplasmic reticulum stress response signaling pathway (AID 1159516; active = well fitted activation curve with a large enough effect in the signal ratio in the repeat runs, not every such curve was filed as active; the % refers to the signal ratio)
Procedure, shortened: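 Beta-lactamase expression from the ER stress response element in HeLa reporter cells is quantified with the LiveBLAzer B/G FRET substrate, read at 405 nm excitation after 2 hr at room temperature, following 5 hr compound treatment at 37 C.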

[15] = qHTS assay to identify small molecule agonists of the endoplasmic reticulum stress response signaling pathway - cell viability counter screen (AID 1159517; calls by dose curve; note: series mostly up to about 61 µM; nearly all actives have a fitted effect of over 50% in size)
Procedure, shortened: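 Cpd-treated ESRE-bla HeLa (5 hr, 37 C) → LiveBLAzer 2 hr RT → CellTiter-Glo 30 min RT → luminescence.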

[16] = qHTS assay to identify small molecule antagonists of the retinoid-related orphan receptor gamma (ROR-gamma) signaling pathway - cell viability counter screen (AID 1159520); note: nearly all actives have a fitted effect of over 50% in size
Procedure, shortened: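 Tet-on ROR gamma CHO cells (1,000/well) were plated 4 hr, given compounds in DMSO for 2 hr at 37 C, then induced with 1 uM final doxycycline for 16 hr. Viability was read as ATP by CellTiter-Glo luminescence after 30 min.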

[17] = target: Nuclear receptor ROR-gamma (Homo sapiens) (UniProt P51449); assay: qHTS assay to identify small molecule antagonists of the retinoid-related orphan receptor gamma (ROR-gamma) signaling pathway (AID 1159521)
Procedure, shortened: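 Screening format: cell-based luciferase reporter in CHO cells with doxycycline-inducible RORγ. Compound pre-exposure lasts 2 h, doxycycline is 1 uM final, induction runs 16 h at 37 C, and ONE-Glo luminescence is read.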

[18] = qHTS assay to identify small molecule agonists of the AP-1 signaling pathway - cell viability counter screen (AID 1159525; calls by dose curve; note: nearly all actives have a fitted effect of over 55% in size)
Procedure, shortened: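 Each titration point was normalised to DMSO and tetra n-octyl ammonium bromide controls. The read was Cell Titer Glo luminescence after 30 min at RT, following 5 h compound exposure of ME-180 AP-1-bla cells at 37 °C.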

[19] = qHTS assay to identify small molecule agonists of the AP-1 signaling pathway (AID 1159526; calls by dose curve)
[20] = qHTS assay to identify small molecule agonists of the vitamin D receptor (VDR) signaling pathway - cell viability counter screen (AID 743224)
Procedure, shortened: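 In parallel with the bla FRET readout, cytotoxicity toward VDR-bla cells after 16 h compound exposure was assessed by CellTiter-Glo, with luminescence recorded after a 30 min room-temperature incubation.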

Measured: outcome

Chain of Bile acid receptor (Homo sapiens) (Q96RI1 whole entry, looked up): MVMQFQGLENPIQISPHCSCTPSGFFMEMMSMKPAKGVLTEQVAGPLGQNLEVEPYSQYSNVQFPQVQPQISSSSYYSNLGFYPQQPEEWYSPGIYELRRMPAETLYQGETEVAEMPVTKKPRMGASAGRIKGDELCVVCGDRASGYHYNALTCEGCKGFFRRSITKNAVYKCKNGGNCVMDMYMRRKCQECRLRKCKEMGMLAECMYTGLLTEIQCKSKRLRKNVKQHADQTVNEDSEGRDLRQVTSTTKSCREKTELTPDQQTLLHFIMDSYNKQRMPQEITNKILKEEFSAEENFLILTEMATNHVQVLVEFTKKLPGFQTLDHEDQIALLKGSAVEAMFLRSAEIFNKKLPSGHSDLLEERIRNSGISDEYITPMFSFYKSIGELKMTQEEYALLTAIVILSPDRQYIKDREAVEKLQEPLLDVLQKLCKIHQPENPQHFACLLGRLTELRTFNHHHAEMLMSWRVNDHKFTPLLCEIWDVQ
Chain of Vitamin D3 receptor (Homo sapiens) (P11473 whole entry, looked up): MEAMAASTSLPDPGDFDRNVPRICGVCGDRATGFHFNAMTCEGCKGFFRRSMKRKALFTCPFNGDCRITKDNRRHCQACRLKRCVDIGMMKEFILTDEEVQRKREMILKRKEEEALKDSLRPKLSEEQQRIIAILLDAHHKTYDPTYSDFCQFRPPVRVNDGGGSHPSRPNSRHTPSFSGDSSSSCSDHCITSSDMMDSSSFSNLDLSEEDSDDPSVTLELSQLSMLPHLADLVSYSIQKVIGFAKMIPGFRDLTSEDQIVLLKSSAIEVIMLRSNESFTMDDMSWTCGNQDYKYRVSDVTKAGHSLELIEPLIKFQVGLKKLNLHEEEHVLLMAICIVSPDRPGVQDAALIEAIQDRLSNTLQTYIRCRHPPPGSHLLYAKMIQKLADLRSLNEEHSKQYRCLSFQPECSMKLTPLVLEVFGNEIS
Chain of Peroxisome proliferator-activated receptor delta (Homo sapiens) (Q03181 whole entry, looked up): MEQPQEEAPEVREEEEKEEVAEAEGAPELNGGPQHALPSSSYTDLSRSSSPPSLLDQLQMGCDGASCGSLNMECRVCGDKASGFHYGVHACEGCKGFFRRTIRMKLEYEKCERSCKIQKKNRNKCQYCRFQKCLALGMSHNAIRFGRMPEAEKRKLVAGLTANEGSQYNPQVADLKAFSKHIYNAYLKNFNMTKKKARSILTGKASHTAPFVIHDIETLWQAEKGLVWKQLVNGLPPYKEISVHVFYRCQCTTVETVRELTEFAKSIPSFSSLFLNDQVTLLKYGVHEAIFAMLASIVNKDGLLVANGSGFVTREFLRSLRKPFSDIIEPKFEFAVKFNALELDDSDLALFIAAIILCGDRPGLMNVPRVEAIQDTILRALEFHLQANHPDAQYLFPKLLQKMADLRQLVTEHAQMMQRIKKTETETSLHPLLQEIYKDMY

O=C(O)c1cc2ccccc2nc1C(=O)O
inactive: [1] | [2] | [3] | [4] | [5] | [6] | [7] | [8] | [9] | [10] | [11] | [12] | [13] | [14] | [15] | [16] | [17] | [18] | [19]

CCC(C)C(=O)OCCc1ccccc1 (stereo unspecified)
inactive: [1] | [2] | [3] | [4] | [6] | [7] | [8] | [11] | [12] | [13] | [14] | [15] | [16] | [17] | [18] | [19]

CC(=O)CC(=O)Nc1ccc(C)cc1C
inactive: [1] | [2] | [3] | [4] | [5] | [6] | [7] | [8] | [11] | [12] | [13] | [14] | [15] | [16] | [17] | [18] | [19]

CN1CCOC(c2ccccc2)c2ccccc2C1 (stereo unspecified)
inactive: [1] | [2] | [3] | [4] | [5] | [6] | [7] | [20] | [11] | [12] | [13] | [14] | [15] | [16] | [17] | [18] | [19]

O=NN(CCCl)C(=O)NC1CCCCC1
inactive: [1] | [2] | [3] | [4] | [5] | [6] | [7] | [8] | [20] | [11] | [12] | [13] | [14] | [15] | [16] | [17] | [18] | [19]

CC(C)CCOC(=O)c1ccccc1
inactive: [1] | [2] | [3] | [4] | [6] | [7] | [8] | [9] | [10] | [11] | [12] | [13] | [14] | [15] | [16] | [17] | [18] | [19]

COc1cc(/C=C/C(N)=O)cc(OC)c1OC
inactive: [1] | [2] | [3] | [4] | [5] | [6] | [7] | [8] | [9] | [10] | [20] | [11] | [12] | [13] | [14] | [15] | [16] | [17] | [18] | [19]

CCOCCOCC
inactive: [1] | [2] | [3] | [4] | [5] | [6] | [7] | [9] | [20] | [11] | [12] | [13] | [14] | [15] | [16] | [17] | [18] | [19]

Cn1nnc2c(C(N)=O)ncn2c1=O
inactive: [1] | [2] | [3] | [4] | [5] | [6] | [7] | [9] | [10] | [11] | [12] | [13] | [14] | [15] | [16] | [17] | [18] | [19]

CC(=O)C(C)O (stereo unspecified)
inactive: [1] | [2] | [3] | [4] | [5] | [6] | [7] | [8] | [9] | [10] | [11] | [12] | [13] | [14] | [15] | [16] | [17] | [18] | [19]

OCC1CCC(CO)CC1 (stereo unspecified)
inactive: [1] | [2] | [3] | [4] | [5] | [7] | [8] | [9] | [10] | [11] | [12] | [13] | [14] | [15] | [16] | [17] | [18] | [19]

C[C@H]1[C@@H](c2ccccc2)NC(=O)N1C
inactive: [1] | [2] | [3] | [4] | [5] | [6] | [7] | [8] | [9] | [10] | [20] | [11] | [12] | [13] | [14] | [15] | [16] | [17] | [18] | [19]

COC(=O)CCCCC(CCSS/C(CCO)=C(\C)N(C=O)Cc1cnc(C)nc1N)SC(C)=O (stereo unspecified)
inactive: [1] | [2] | [3] | [4] | [5] | [6] | [7] | [8] | [20] | [11] | [12] | [13] | [14] | [15] | [16] | [17] | [18] | [19]

CCNC(=O)NCc1cccc(Cl)c1
inactive: [1] | [2] | [3] | [4] | [5] | [6] | [7] | [8] | [9] | [10] | [20] | [11] | [12] | [13] | [14] | [15] | [16] | [17] | [18] | [19]
